Bioassay records (PubChem)
Hits are enriched below; roughly 12% of the tested compounds scored in any of these assays.
BAZ2B block – BAZ2B (human) inhibition. Potency, µM (highest dose often 114 µM), for inactives: top-dose activity change, negative = inhibition, actives largely listed as inhibitors. Q9UIF8. AlphaScreen BAZ2B-H3K14Ac peptide displacement. 360,000 tested, 4.4% active; further: potency means the concentration at half of the fitted maximal effect; on the % scale 0 is the no-effect control and ±100 the full control effect; nearly all actives have a fitted effect of over 60% in size
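Complex of BAZ2B and biotin-H3K14Ac (50 nM apiece) forms over 30 min at RT, then faces library compounds up to 110 uM for another 30 min; AlphaScreen beads added, 20 min dark incubation, luminescence read.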
G9a block – blocks human histone lysine methyltransferase G9a | Q96KQ7 | G9a H3K9 monomethylation, AlphaScreen, 2 h | Potency, µM (titrated, usually from 102 µM), for inactives: top-dose activity, negative = inhibition, most hits filed as inhibitors | 350,000 tested, 8.8% active | AID 504332; further: potency means the concentration at half of the fitted maximal effect; on the % scale 0 is the no-effect control and ±100 the full control effect; nearly all actives have a fitted effect of over 75% in size
Target sequence (Q96KQ7 913-1193 limits assumed): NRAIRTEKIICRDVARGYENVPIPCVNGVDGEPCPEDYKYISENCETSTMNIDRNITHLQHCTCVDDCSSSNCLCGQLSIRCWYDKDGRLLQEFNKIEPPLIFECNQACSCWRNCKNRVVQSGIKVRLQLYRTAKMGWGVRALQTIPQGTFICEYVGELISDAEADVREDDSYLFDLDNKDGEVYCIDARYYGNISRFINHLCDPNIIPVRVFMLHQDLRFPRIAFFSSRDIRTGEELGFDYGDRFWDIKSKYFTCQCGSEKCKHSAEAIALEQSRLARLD
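Enzyme 20 nM + cpd, 15 min RT; add b-H3K9 pep 500 nM / SAM 20 uM; 2 h RT; anti-H3K9me1 Ab 0.5 ug/mL + SA donor / anti-rabbit acceptor beads 20 ug/mL each, 10 min; AlphaScreen read.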
HP1b chromo inh – HP1-beta chromodomain-methylated histone interaction inhibition. Potency, µM (doses to about 114 µM), for inactives: at the highest dose activity change, negative = inhibition, usual class: inhibitors. 390,000 tested, 0.56% active. AlphaScreen HP1-beta / biotin-H3K9me3 peptide binding. P83916; further: potency means the concentration at half of the fitted maximal effect; nearly all actives have a fitted effect of over 70% in size
Target sequence (P83916 whole entry, looked up): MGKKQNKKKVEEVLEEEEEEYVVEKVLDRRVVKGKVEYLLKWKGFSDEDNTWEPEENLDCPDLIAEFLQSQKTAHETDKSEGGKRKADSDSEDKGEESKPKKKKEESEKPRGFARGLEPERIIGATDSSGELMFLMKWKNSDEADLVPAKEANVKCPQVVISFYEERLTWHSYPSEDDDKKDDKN
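HP1-beta protein (50 nM final) preincubated 30 min at room temperature with biotinylated H3(1-18)K9me3 peptide (50 nM) in PBS pH 7.4, 0.01% Tween-20, then compound added for 30 min. AlphaScreen streptavidin donor/nickel chelate acceptor beads (10 ug/mL final), 30 min dark, luminescence read.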
PLK1 PBD inh – blocks phosphopeptide binding to human PLK1 polo-box domain | Plk1 PBD binding of FITC phosphopeptide, fluorescence polarization | AID 720504 | Potency, µM, without a hit: max response, negative = inhibition, actives largely listed as inhibitors | P53350 | 360,000 tested, 2.8% active; further: potency means the concentration at half of the fitted maximal effect; series mostly up to about 57 µM; on the % scale 0 is the no-effect control and ±100 the full control effect; nearly all actives have a fitted effect of over 65% in size
JMJD2A Tudor inh – blocks the human JMJD2A Tudor domain | AlphaScreen JMJD2A-Tudor / H3K4me3 peptide binding | 390,000 tested, 4.4% active | AID 504339 | Potency, µM (doses to about 114 µM), for the others: top-dose activity change, negative = inhibition, most hits filed as inhibitors | O75164; further: potency means the concentration at half of the fitted maximal effect; on the % scale 0 is the no-effect control and ±100 the full control effect; nearly all actives have a fitted effect of over 50% in size
PI5P4K alpha inh – inhibitors of human PI5P4K alpha; max response, %; PI5P4Kalpha enzyme, ADP-Glo luminescence, 60 min; hits give low values; 330,000 tested, 1.2% active; P48426; active means max response of -50% or lower; inconclusive means between -30% and -50%; inactive means -30% or higher; further: value at the top dose of about 77 µM; on the % scale 0 is the no-effect control and ±100 the full control effect
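Single end-point luminescence (ADP-Glo) quantified ADP from PI5P4Kalpha turnover; ATP 5 microM final, 1 h at RT, 0.1% CHAPS and 0.28 mM EGTA in HEPES pH 7.4.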
* marks the source's active call; other numbers are inactive results; ? = inconclusive; · = no result shown; ! = a repeat was not active; [ ] = dose if it differs, or a comment. Unless noted, the call rests on the fitted dose curve; in most records, active means well fitted curve in the direction sought with a large enough effect; inconclusive means small, poorly fitted or top-dose-only effect, or another doubt; inactive means no such curve, though single readings can be large; an effect the other way counts as inactive or inconclusive.

SMILES | BAZ2B block | G9a block | HP1b chromo inh | PLK1 PBD inh | JMJD2A Tudor inh | PI5P4K alpha inh
Clc1cc2cccnc2c2ncccc12 | 3.55µM* | ? | 22.0% | -2.1% | -6.5% | 0.0
O=C(OCC#CCSc1nnc(-c2cccc3ccccc23)o1)c1ccc(F)c(F)c1 | · | · | · | · | 38.1% | ·
CCN(CC)CCN1C(=O)/C(=C\c2ccc(Cl)c([N+](=O)[O-])c2)SC1=Nc1ccc(OC)cc1 | 10µM* | 11.2µM* | 11.2µM* | -13.7% | 17.8µM* | -1.7
CCCN(CCC)S(=O)(=O)c1ccc(C(=O)NCc2n[nH]c(=S)n2-c2ccc(Cl)c(Cl)c2)cc1 | ? | 17.8µM* | 24.2% | -13.4% | ? | -0.6
CC(=O)N1c2ccccc2C(C)(c2ccc(C)cc2)CC1(C)C (stereo not drawn) | 10.8% | -6.9%[59 µM] | 20.5% | · | 17.6% | ·
CCOC(=O)c1cc2c(ccn2C)n1Cc1cc(C)ccc1C | 50.1µM* | 50.1µM* | ? | -4.3% | 25.1µM* | ·
O=C(COC(=O)c1cccc(S(=O)(=O)N2CCc3ccccc3C2)c1)NCc1ccco1 | 50.1µM* | ? | 26.5% | -7.9% | 4.1% | -9.6
C/C(=N\N=C(N)N)c1ccc(Cl)c(Cl)c1 | -12.1% | 50.1µM* | -11.5% | -7.6% | -18.2% | 3.3
Cc1nc2scc(C)n2c(=O)c1S(=O)(=O)Nc1ccc(F)cc1 | 10.9% | 6.7% | -20.3% | -2.1% | -12.0% | -0.3
CS(=O)(=O)OCC(O)C(O)COS(C)(=O)=O (stereo not drawn) | · | -20.2%[12.7 µM] | · | · | · | ·
O=C(NCc1cccc(Cl)c1)C1CCCN(c2ncnc3onc(-c4ccc(F)cc4)c23)C1 (stereo not drawn) | 12.2%[57.1 µM] | -25.4%[59 µM] | 53.8% | · | -9.4% | ·
COc1ccc(C2(CNC(=O)/C=C\c3ccco3)CCCC2)cc1OC | -33.8% | 12.6µM* | 13.7% | ? | -26.1% | ?
O=C(c1cc[n+]([O-])cc1)N1CCc2c([nH]c3ccccc23)C1c1ccccc1Cl (stereo not drawn) | ? | · | 21.7% | -4.2% | -14.7% | -4.9
CC(O)(C#CCN1CCOCC1)c1ccccc1 (stereo not drawn) | -2.3% | 39.8µM* | 16.5% | 2.3% | -16.4% | -2.3
COc1ccc(N(CC(=O)NN=C2CCN(C)CC2)S(=O)(=O)c2ccccc2)c(OC)c1 | 5.9% | -14.8% | 17.9% | -0.8% | -6.4% | -1.4
CCc1ccc(NC(=S)N(Cc2cccnc2)Cc2ccco2)cc1 | ? | -12.6% | 20.0% | -11.3% | -34.0% | 3.0
Cc1cccc(Cn2c(=O)n(CC3CCC(C(=O)NC(C)C)CC3)c(=O)c3sccc32)c1 (stereo not drawn) | -3.1% | 12.5%[59 µM] | 23.2% | · | -7.3% | ·
COC(=O)c1c(-c2cccs2)csc1NC(=O)c1ccc(Br)cc1 | -7.3% | 1.58µM* | 6.1% | · | -10.6% | ·
CN(Cc1ccccc1)C(=O)COC(=O)c1cc(S(=O)(=O)N(C)C)ccc1N1CCCC1 | -18.8% | 50.1µM* | 21.9% | 5.1% | -11.9% | 0.7
O=C(Nc1ccc([N+](=O)[O-])cc1)c1nc[nH]c1C(=O)NC1CCCCC1 | 50.1µM* | 19.8%[59 µM] | 19.6% | -7.5% | -21.4% | ?
S=c1[nH]ncn1/N=C/c1ccc(N2CCOCC2)cc1 | -1.9% | 1.78µM* | 34.7% | -1.9% | 2.82µM* | 0.2
CCc1ccccc1NC(=O)Cc1ccc(-n2cccc2)cc1 | -3.5% | 13.7%[59 µM] | ? | 7.52µM* | ? | ?
Cc1cc(C)cc(N2CCn3c2nc2c3c(=O)n(Cc3ccc(Cl)cc3)c(=O)n2C)c1 | -2.4% | -22.1%[59 µM] | 26.3% | · | -13.5% | ·
CCCCn1nnnc1SCC(=O)Nc1ccc(N(C)C)cc1 | -37.9% | 44.7µM* | -15.9% | -12.7% | ? | 2.6
CCC(=O)N1CCC1(C)C(=O)Nc1cc(-c2ccccc2)nn1C (stereo not drawn) | · | · | · | -1.6% | · | 1.4
CCc1ccc(N2CCN(S(=O)(=O)CC34CCC(CC3=O)C4(C)C)CC2)cc1 (stereo not drawn) | ? | 32.1%[59 µM] | 34.8% | -23.9% | -35.6% | 4.2
